According to PubChem BioAssay (NCI):
Several values for one entry are separate records, joined by “and”; a condition that tells them apart may be missing. Equal entries are not always repeated. This is part of a sample that, as a whole, favours compounds with a hit. Of some 83,000 tested, about 20% had one in any assay.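 Step 1: grow cells in 96-well plates. Step 2: add test compound at a single concentration. Step 3: incubate 48 h. Step 4: record percent growth.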 Activity calls are given as the source filed them.

Each compound was assayed on A549/ATCC NSCLC (assay: NCI-60 one-dose screen, 48 h (100 = growth as untreated, 0 = no growth, -100 = all killed)). Conditions: 10 µM unless noted.
Experimental: Growth inhibition of the A549/ATCC human Non-Small Cell Lung tumor cell line is measured as a screen for anti-cancer activity. Cells are grown in 96 well plates and exposed to the test compound for 48 hours. Compounds are tested at a single concentration, which is 10^-5 M for most compounds. The reported endpoint is percent growth (GI% or GIPRCNT), where numbers from 0 - 100% represent growth inhibition, and numbers from -100% - 0 represent cell death. For example, a value of 40 represents 60% growth inhibition. A value of 0 means no net growth occurred over the course of the experiment. A value of -40 indicates 40% of cells at the beginning of the experiment died by the end of the experiment. A value of -100 means all cells are dead at the end of the experiment.
NCI-60 Human Tumor Cell Lines Screen was performed using the standard one-dose NCI protocol, which is described in more detail at https://dtp.cancer.gov/discovery_development/nci-60/default.htm.
Compounds with GIPRCNT values below 10 were considered active. Activity score was based on GIPRCNT using the following formula: […]
Score is 0 for GIPRCNT values of 100 or above, 50 for GIPRCNT values of 0, and 100 for GIPRCNT values of -100.

**Q.** Which growth does the source give for `CCOP(=O)(OCC)/C(C#N)=C/c1c(C)[nH]c2ccccc12` here?
**A.** The growth was 93.1% (inactive).

**Q.** For `CC(C)(C)OC(=O)c1ccc(NCc2cc(O)ccc2O)cc1`, which growth is on record?
**A.** The growth was 40.9% (inactive).

**Q.** How did the growth turn out when `Cc1ccc(NC(=S)N/C=C(\c2ccccc2)S(=O)Cc2ccccc2)c(C)c1` (stereo not given) was run?
**A.** The growth was 97.7% (inactive).

**Q.** For `COc1ccc2oc3cc(NCCN(C)C)ccc3c(=O)c2c1`, which growth is on record?
**A.** The growth was 95.2% (inactive) and 73.8% (inactive).

**Q.** With `Cn1c(-c2ccccc2)cc(=O)cc1-c1ccccc1` as the compound, how does the growth read?
**A.** Its growth is 96.4% (inactive).

**Q.** For `Cc1cc(O)c(C(C)C)cc1N=O`, which growth is on record?
**A.** Its growth is 106% (inactive) and 99.9% (inactive).

**Q.** With `O=C1c2ccccc2CN1c1ccccc1` as the compound, how does the growth read?
**A.** Its growth is 91.4% (inactive).

**Q.** For `CCOC(=N)c1ccc(C(=N)OCC)cc1`, which growth is on record?
**A.** The growth was 99.7% (inactive).

**Q.** `Cc1ccc(S(=O)(=O)n2ccnc2)cc1` was tested. Which growth did it give?
**A.** Its growth is 89.1% (inactive).

**Q.** `CCCCC/C(C)=N\NC(N)=S` was tested. Which growth did it give?
**A.** The growth was 78.4% (inactive).

**Q.** Which growth does the source give for `CCC(C)(O)CCC(C)(O)CC` (stereo not given) here?
**A.** The growth was 106% (inactive).

**Q.** `C#CCOC(=O)C(N)CS` (stereo not given) was tested. Which growth did it give?
**A.** Its growth is 118% (inactive).

**Q.** `COC1C(OC(N)=O)C(O)C(Oc2ccc3c(O)c(NC(=O)c4ccc(O)c(CC=C(C)C)c4)c(=O)oc3c2C)OC1(C)C` (stereo not given) was tested. Which growth did it give?
**A.** Its growth is 105% (inactive) and 103% (inactive).

**Q.** `COc1ccc(CCN=Cc2ccc(Cl)cc2)cc1OC` was tested. Which growth did it give?
**A.** The growth was 108% (inactive).

**Q.** `O=C(O)/C=C/C=C/c1ccccc1` was tested. Which growth did it give?
**A.** Its growth is 98.4% (inactive) and 97.8% (inactive).

**Q.** How did the growth turn out when `Cc1c(O)nc(N)[nH]c1=O` was run?
**A.** The growth was 99.9% (inactive).

**Q.** `Oc1ccc(O)c(-c2ccccc2)c1` was tested. Which growth did it give?
**A.** The growth was 66.1% (inactive).

**Q.** `CCOC(=O)c1ccncc1` was tested. Which growth did it give?
**A.** The growth was 104% (inactive).

**Q.** How did the growth turn out when `Cc1cc(Cl)nc(Nc2ccccc2)n1` was run?
**A.** The growth was 104% (inactive).

**Q.** Which growth does the source give for `Nc1ccc(Cl)c(S(=O)(=O)O)c1` here?
**A.** The growth was 106% (inactive).

**Q.** How did the growth turn out when `O=C1C=CC(=O)N1Cc1ccco1` was run?
**A.** Its growth is 92.1% (inactive).

**Q.** For `O=c1[nH]c(=O)n(C2OC(CO)C(O)C2O)cc1I` (stereo not given), which growth is on record?
**A.** The growth was 96.3% (inactive) and 100% (inactive).

**Q.** Which growth does the source give for `Nc1ccc2ccc(NS(=O)(=O)N3CCCCC3)cc2c1` here?
**A.** The growth was 39.3% (inactive).

**Q.** With `NC1=NC(c2ccccc2)N=C(Nc2ccccc2)N1` (stereo not given) as the compound, how does the growth read?
**A.** The growth was 94.1% (inactive) and 106% (inactive).

**Q.** How did the growth turn out when `CCc1ccc(OC(=O)CCl)cc1` was run?
**A.** The growth was 105% (inactive).

**Q.** With `C(#CCN1CCOCC1)CCCN1CCOCC1` as the compound, how does the growth read?
**A.** The growth was 105% (inactive) and 100% (inactive).

**Q.** How did the growth turn out when `O=C(O)c1ccc2c3ccc(C(=O)O)c4c(C(=O)O)ccc(c5ccc(C(=O)O)c1c25)c43` was run?
**A.** The growth was 92.1% (inactive).

**Q.** `CC1(CO)CCCC1NCCNC1CCCC1(C)CO` (stereo not given) was tested. Which growth did it give?
**A.** The growth was 105% (inactive) and 104% (inactive).

**Q.** `Cc1cnc(N)s1` was tested. Which growth did it give?
**A.** Its growth is 69% (inactive).

**Q.** Which growth does the source give for `CCOP(C)(=O)/C(Cc1ccc(OC)c(OC)c1)=N\O` (stereo not given) here?
**A.** The growth was 108% (inactive).

**Q.** For `CC(=O)Nc1ccc2oc(=O)ccc2c1`, which growth is on record?
**A.** Its growth is 102% (inactive).

**Q.** How did the growth turn out when `COc1cc2c(cc1O)C(=O)CCCC2` was run?
**A.** The growth was 110% (inactive).

**Q.** `CC1OS(=O)OC1C` (stereo not given) was tested. Which growth did it give?
**A.** Its growth is 97.9% (inactive) and 104% (inactive).

**Q.** With `COc1cc(NCCCCCCCNC(C)C)c2nccc(C)c2c1` as the compound, how does the growth read?
**A.** Its growth is 95.1% (inactive) and 90.6% (inactive).

**Q.** For `N#Cc1ccc(/C=C/C(=O)c2ccccc2)cc1`, which growth is on record?
**A.** The growth was 88.2% (inactive) and 98.7% (inactive).

**Q.** How did the growth turn out when `O=C(NC(CSSCC(NC(=O)OCc1ccccc1)C(=O)O)C(=O)O)OCc1ccccc1` (stereo not given) was run?
**A.** The growth was 80.5% (inactive).

**Q.** Which growth does the source give for `COc1cc([C@@H]2c3cc4c(cc3[C@H](O)[C@H]3COC(=O)[C@@H]23)OCO4)cc(OC)c1OC` here?
**A.** The growth was 12.3% (inactive) and 21.2% (inactive).

**Q.** For `Cc1nc2c(=O)[nH]c(=S)[nH]c2[nH]c1=O`, which growth is on record?
**A.** The growth was 103% (inactive) and 105% (inactive).

**Q.** With `Oc1cccnc1CN1CCOCC1` as the compound, how does the growth read?
**A.** The growth was 102% (inactive) and 96.5% (inactive).

**Q.** How did the growth turn out when `CCOc1ccc(/C=C\C(=O)O)cc1` was run?
**A.** Its growth is 104% (inactive).
